RE007 growth inh: qHTS Assay for Inhibitors of the HIV-1 protein Vpr. Potency, µM (highest dose often 92.2 µM), for inactives: at the top dose activity change, negative = less growth, hits mostly inhibitors. S. pombe RE007 Vpr strain, BacTiter-Glo ATP luminescence, 24 h. actives 0.21% (n = 360,000). AID 651644, 2012; active = well fitted falling curve with a large enough effect; inconclusive = small, poorly fitted or top-dose-only effect; inactive = no such curve, though single readings can be large or run the other way; note: potency is the fitted concentration of half-maximal effect; nearly all actives have a fitted effect of over 50% in size
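Fission yeast RE007 carrying one integrated HIV-1 vpr copy, seeded at OD 0.01 in PMG+AL medium with 23 nL pinned compound. Grown 24 h at 30 degrees; viability read by BacTiter-Glo luminescence after 5 min.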
FMDV antiviral: High Throughput Screening for Foot and Mouth Disease Virus Antivirals; FMDV antiviral cell-based qHTS; Potency, µM (highest dose often 57.9 µM), inactives show at the top dose activity change, negative = inhibition, hits mostly inhibitors; actives 1.2% (n = 410,000); calls by dose curve; tested in HEK293T cells; note: read-out not given here; potency is the fitted concentration of half-maximal effect; nearly all actives have a fitted effect of over 45% in size
HCMV inh: qHTS Assay for inhibitors of the human cytomegalovirus (HCMV). actives 4.5% (n = 410,000). HFF cells, HCMV-luciferase reporter, 72 h; active compounds read low. AID 1259415, 2018. activity change, negative = inhibition, % at 57.5 µM; in the data active = activity change below about -60%; inconclusive = no clear call, values can overlap the other calls; inactive = above about -39%
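Cell-based, HFFs, 1000 cells/well, 16 h 37C; cpds in DMSO + HCMV-luc, MOI 1 PFU/cell; 72 h 37C; OneGlo luminescence after 5 min RT; norm. to buffer vs Salinomycin 10uM.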
Tb PYK inh: qHTS of Trypanosoma Brucei Inhibitors; pyruvate kinase (Trypanosoma brucei), Q57TT1; TbPYK enzyme, Kinase-Glo Plus ATP luminescence, 45 min; Potency, µM (highest dose often 76.8 µM), without a hit: top-dose activity, negative = inhibition, most hits filed as inhibitors; actives 0.12% (n = 410,000); note: potency is the fitted concentration of half-maximal effect; nearly all actives have a fitted effect of over 50% in size
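Quantitative HTS: titrated library compounds versus trypanosomal pyruvate kinase in TEA buffer (pH 7.2) containing KCl, MgCl2, BSA and Tween-20. Reactions were initiated with ADP, 130 uM final. Kinase-Glo Plus luminescence was read after 45 min at RT.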
Giardia FBPA inh: qHTS Assay for Inhibitors of Fructose-1,6-bisphosphate Aldolase from Giardia Lamblia | A8B2U2 | purified Giardia FBPA | Potency, µM (doses to about 59.6 µM), for the others: at the highest dose activity, negative = inhibition, usual class: inhibitors | actives 0.71% (n = 290,000) | AID 2451, 2010; note: potency is the fitted concentration of half-maximal effect; nearly all actives have a fitted effect of over 55% in size
Target sequence (A8B2U2 whole entry, looked up): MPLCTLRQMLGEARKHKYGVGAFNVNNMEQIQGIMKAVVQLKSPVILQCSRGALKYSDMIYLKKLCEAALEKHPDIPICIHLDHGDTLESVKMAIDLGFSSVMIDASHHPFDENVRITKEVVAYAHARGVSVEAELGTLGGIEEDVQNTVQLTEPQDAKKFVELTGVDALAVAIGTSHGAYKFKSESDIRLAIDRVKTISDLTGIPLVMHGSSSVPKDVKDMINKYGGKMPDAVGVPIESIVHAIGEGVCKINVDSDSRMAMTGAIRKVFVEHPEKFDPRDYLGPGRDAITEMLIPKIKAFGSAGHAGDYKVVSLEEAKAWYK
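Giardia FBPA (40 nM reagent) was preincubated 10 min at RT with compound (up to 57.5 uM final), then substrate plus GAPDH/TPI/NAD/arsenate coupling system with diaphorase/resazurin was added; resorufin fluorescence (525/598 nm) was read after 20 min.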
Sm TGR block: qHTS Assay for the Inhibitors of Schistosoma Mansoni Peroxiredoxins; purified TGR, DTNB reduction, TNB absorbance 405 nm; Potency, µM (top dose mostly 114 µM), inactives show at the top dose activity change, negative = inhibition, actives largely listed as inhibitors; actives 3% (n = 360,000); note: potency is the fitted concentration of half-maximal effect; nearly all actives have a fitted effect of over 60% in size
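TGR 20 nM + NADPH 100 uM (dispensed conc.), cpd preinc 15 min RT; start with NADPH (500 uM addition) then DTNB (15 mM addition). Kinetic TNB absorbance, 405 nm filter. Four-parameter Hill fit across titration.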
Starred values were filed as active, the others as inactive; u = inconclusive; x = not tested or not shown; ! = a repeat was not active; [ ] = another dose, or the depositor's remark. Most compounds without a hit are left out; they make up all but 7.7% or so of the library. Unless noted, calls come from the whole dose curve; as a rule, active = well fitted curve in the direction sought with a large enough effect; inconclusive = small, poorly fitted or top-dose-only effect, or another doubt; inactive = no such curve, though single readings can be large; an effect the other way counts as inactive or inconclusive. % is set by controls: 0 for no effect and ±100 for the full control effect.

SMILES | RE007 growth inh | FMDV antiviral | HCMV inh | Tb PYK inh | Giardia FBPA inh | Sm TGR block
CCCCC(O)(CCN1CCOCC1)c1ccc(Cl)cc1 (stereo not given) | 12% | -26% | -16 | 7% | -5% | 35µM*
CC(C)(C)n1nnnc1C(CCc1ccccc1)N1CCC(n2c(=O)[nH]c3ccccc32)CC1 (stereo not given) | 3% | 32µM* | -99* | -12% | x | x
C=C1C2c3ccccc3C(CC2(C)O[Si](C)(C)C)N1C(=O)OC (stereo not given) | x | x | x | x | 6%[12.9 µM] | x
O=C(/C=C/c1ccco1)Nc1ccc(-c2nc3ccccc3[nH]2)cc1 | 22% | -7% | u | 1% | 6% | -18%
O=C(c1nc2n(n1)C(c1ccc(Cl)cc1)C=C(c1ccccc1)N2)N1CCOCC1 (stereo not given) | -8% | -3% | -3 | -2% | -8% | 10µM*
Cc1ccc(C23CC4CC(CC(NC(=O)NCCN(C)C)(C4)C2)C3)cc1 | -7% | -26% | -6 | 0% | 4% | -23%
CC(C)NS(=O)(=O)c1ccc(OCC(=O)N2CCN(c3ccccc3)CC2)cc1 | -18% | -1% | -5 | -6% | 2% | x
Cc1cc(N)n2nc(C(F)(F)F)nc2n1 | 8% | -1% | -92* | -2% | 7% | -10%
CCC(=O)N(CCC(c1ccccc1)c1ccco1)Cc1cccs1 (stereo not given) | -7% | 0% | u | -10% | 7% | 14µM*
COc1ccc(NC(=O)CN(C2CCCCC2)S(C)(=O)=O)cc1Cl | -5% | -26% | -73* | 6% | -1% | 0%
COc1cccc(N2CCN(S(=O)(=O)c3ccc(-c4ccno4)cc3OC)CC2)c1 | x | -24% | -20 | 1% | x | -1%
FC(F)(F)c1cc(CN2CCC3(CCNCC3)CC2)cc(C(F)(F)F)c1 | x | -3% | x | 2% | 7% | x
COc1ccc(NC(=O)N2CCN(c3nc(-c4cccc(OC)c4)cs3)CC2)cc1 | 4% | 20µM* | -91* | -11% | -21% | -2%
Cc1ccc(C(=O)Nc2ccc(NC(=O)c3ccco3)c(C)c2)cc1 | 29% | 8% | -27 | -1% | 1% | -13%
NC(=O)C1O[C@@H](O)[C@H](O)[C@@H](O)[C@H]1O (stereo not given in full) | x | x | x | x | 2% | x
CCCn1c(CN2CCN(C(=O)c3ccco3)CC2)nc2cc(S(=O)(=O)N(C)C)ccc21 | 6% | 2% | 1 | 3% | x | 28µM*
CCOCCCn1c(=N)c(C(=O)NCC2CCCO2)cc2c(=O)n3cccc(C)c3nc21 (stereo not given) | x | -22% | -67* | 0% | x | 4%
CC(=O)c1ccc(N2CCN(C(=O)c3ccc(-c4ccccc4)cc3)CC2)cc1 | -8% | -8% | -66* | 6% | 3% | -4%
CC(=O)Nc1ccc(-c2nnc3n(Cc4ccc(C)cc4)c(=O)c4ccccc4n23)cc1 | x | -13% | 8 | 1% | x | 0%
Cc1cc(C)cc(Nc2cc(C(=O)NCCCN(Cc3ccccc3)C(C)C)c3ccccc3n2)c1 | x | u | -27 | 2% | x | -4%
COc1ccc(C(C)=O)cc1CN(C)C | -15% | 9% | -18 | 1% | -16% | 5µM*
CCOc1ccc(C(=O)OCC(=O)NC2CCCCCCC2)cc1 | -3% | -23% | 10 | -5% | x | 0%
CCn1c2ccc(OC)cc2c2nc3ccccc3nc21 | -12% | 0% | 55 | 1% | -1% | 1%
COCc1c(C(=O)OCC(=O)N2c3ccccc3CC2C)oc2ccccc12 (stereo not given) | 4% | 21% | 13 | 0% | 0% | -22%
Cc1cc(C)cc(NC(=S)NC(=O)C2CC2)c1 | -15% | -16% | 2 | -3% | x | 13µM*
SMILES | RE007 growth inh | FMDV antiviral | HCMV inh | Tb PYK inh | Giardia FBPA inh | Sm TGR block
Cc1ccc2nc(NC(=O)c3ccc(S(=O)(=O)N4CCCc5ccccc54)cc3)sc2c1 | 8% | u | -90*! | 4% | 4% | 2%
CSc1ccc(NC(=O)Nc2cccn(Cc3ccccc3F)c2=O)cc1 | -2% | -14% | -81* | -1% | 4% | 10%
CSCCC(NS(=O)(=O)c1ccc(Cl)cc1)C(=O)O (stereo not given) | 0% | -8% | -9 | 0% | 11% | -1%
COc1ccc(-c2nc(-c3cccs3)no2)cc1 | -27% | 7.1µM* | -35 | -24% | 0% | 1%
O=C(O)c1ccc2c3c(ncnc13)-c1ccccc1C2=O | u | -15% | x | 2% | u | 50µM*
COc1cccc(-c2cc(C(=O)Nc3c(C)nn(Cc4ccccc4Cl)c3C)no2)c1 | x | u | 6 | -9% | x | 4%
O=C(CN1CCN(c2ccc([N+](=O)[O-])cc2)CC1)c1ccccc1 | -10% | -8% | 47 | -2% | -25% | 11µM*
COc1ccc(-c2cc(C(=O)Nc3c(C)nn(Cc4ccc(Cl)cc4)c3C)no2)cc1 | -3% | u | u | -1% | 0% | 1%
Cc1cc(Br)cn2c(Cc3ccccc3C(F)(F)F)c(-c3cccc(Cl)c3)nc12 | x | x | 26 | x | x | x
O=C(NC(=S)NCc1ccccc1)c1cccs1 | -28% | 18% | -8 | -8% | x | 79µM*
COc1cc(/C=C2\SC(=S)N(CCC(=O)Nc3cccc(O)c3)C2=O)cc(OC)c1OC | -10% | 20µM* | -39 | -22% | -5% | 6%
CCN1C=C(Cc2cccs2)C2=C(C1)C(c1cccs1)C(C#N)=C(N)O2 (stereo not given) | -15% | 20µM* | -36 | -2% | u | 22µM*
CC(C)CCNC(=O)c1ccc(-n2cnc3cccnc32)cc1 | 4% | 28% | u | 0% | -1% | 0%
CC(=O)C1=C(c2ccc(Br)cc2)C(=O)c2ccccc2C1=O | u | 3.2µM* | u | -6% | 0.28µM* | u
CCc1ccccc1NC(=O)CC(C)n1nc(C)cc1C (stereo not given) | x | 0% | -7 | 2% | x | 2%
COc1ccccc1CN(C)C(C)C(=O)Nc1cccc(C(C)=O)c1 (stereo not given) | 12% | u | 9 | 0% | 2% | -5%

Screens (PubChem)
